Bioassay records deposited in PubChem by National Center for Advancing Translational Sciences (NCATS).
D1 ag = Allosteric Agonists of the Human D1 Dopamine Receptor: qHTS. D(1A) dopamine receptor (Homo sapiens), P21728. hit rate 1% among 360,000. activation, % at 2 µM. HEK293 T-REx D1 cells, calcium flux, agonist mode; also: 0% is about no effect
Target sequence (P21728 whole entry, looked up): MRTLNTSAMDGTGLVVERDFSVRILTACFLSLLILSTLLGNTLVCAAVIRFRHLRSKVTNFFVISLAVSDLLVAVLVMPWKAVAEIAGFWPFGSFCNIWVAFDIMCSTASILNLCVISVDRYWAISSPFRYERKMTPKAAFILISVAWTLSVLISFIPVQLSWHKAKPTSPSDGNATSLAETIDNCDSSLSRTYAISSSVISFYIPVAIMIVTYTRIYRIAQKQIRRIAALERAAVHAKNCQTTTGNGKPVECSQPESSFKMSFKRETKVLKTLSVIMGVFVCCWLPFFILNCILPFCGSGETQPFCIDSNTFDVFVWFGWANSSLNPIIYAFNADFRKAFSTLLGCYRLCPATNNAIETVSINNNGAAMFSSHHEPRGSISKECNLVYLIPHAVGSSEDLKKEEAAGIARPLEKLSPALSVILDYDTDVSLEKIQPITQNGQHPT
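Agonism was scored from calcium flux recorded over 180 s (1 read/s) after pintool compound addition, following a 10-cycle baseline. Cells were inducible force-coupled HEK293 TREx D1, plated overnight at 30 C and loaded with no-wash calcium dye.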
D1 antagonist = Antagonist of Human D 1 Dopamine Receptor: qHTS; D(1A) dopamine receptor (Homo sapiens), P21728; HEK293 TREx D1 cells, calcium flux, dopamine EC80; hits give low values; activity change, negative = inhibition, % at 10 µM; hit rate 3.2% among 360,000; AID 504652, 2011; in the data active = activity change below about -30%; also: % is scaled to controls: 0 for no effect and ±100 for the full control effect
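Inducible Hek293 Trex D1 cells (tetracycline, overnight, 30 C). Calcium dye 30–90 min RT. Antagonist mode: EC80 dopamine added after 180 s compound read.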
TRHR enhancer = qHTS for Small Molecule Agonists and Allosteric Enhancers of Human TRH Receptor: Primary Screen for Enhancers. TRHR cells, fluo-8 calcium fluorescence, EC20 TRH enhancement. enhancement, % at 2 µM. hit rate 0.66% among 360,000. AID 493056, 2011; in the data active = enhancement above about 30%; also: 0% is about no effect
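Enhancer read-out: after compound pinning and an initial kinetic agonist-mode read, an EC20 of TRH (10 nM final) was injected and fluo-8 calcium signal (Ex 480/Em 530) followed at 1 s/cycle for 100 cycles in TRHR-expressing cells.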
TRHR ag = qHTS for Small Molecule Agonists and Allosteric Enhancers of Human TRH Receptor: Primary Screen for Agonists; Thyrotropin-releasing hormone receptor (Homo sapiens), P34981; TRHR cells, calcium flux fluo-8, FDSS agonist mode; activation, % at 2 µM; hit rate 0.18% among 360,000; AID 493084, 2011; also: 0% is about no effect
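TRHR-expressing cells, plated overnight in medium with 10% serum, were loaded with fluo-8 calcium dye at room temperature. After a 10 s baseline, library compound was pin-added and calcium release was recorded kinetically (ex 480/em 530) as agonist response.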
D1 potentiator = Potentiators of Human D1 Dopamine Receptor: qHTS; D(1A) dopamine receptor (Homo sapiens), P21728; HEK293 TREx D1 cells, calcium flux, dopamine EC20 potentiation; potentiation, % at 10 µM; hit rate 0.036% among 360,000; in the data active = potentiation above about 30%; also: 0% is about no effect
Numbers without * were called inactive; . = no result given. Sampled rows, rich in hits. Any-hit rate of the full collection: about 4.7%. Rule as the data show it, unless noted: active = activation above about 30%; inactive = the rest.

SMILES	D1 ag	D1 antagonist	TRHR enhancer	TRHR ag	D1 potentiator
Cc1cc(C)n2c(SCC(C)C)nnc2n1	0	-16	33*	0	-1
O=C(COCc1cc(-c2ccc(F)cc2)on1)Nc1cccc(C(F)(F)F)c1	5	-13	3	1	0
CCOC(=O)C1CCN(S(=O)(=O)c2ccc(OC)c(OC)c2)CC1	6	1	8	-1	-2
Cc1ccc(NC(=O)C2CCN(S(=O)(=O)c3ccc(N4CCCC4=O)cc3)CC2)cc1Cl	12	-71*	-10	0	-10
COc1ccc(C(=O)N2CC(=O)Nc3ccc(C)cc3C2c2ccc(F)cc2)c(OC)c1 (stereo not given)	0	11	-5	1	-1
Cc1cn2c(=O)cc(COC(=O)c3cccc(NC(=O)c4ccccc4C)c3)nc2s1	3	-59*	-1	-1	-1
O=C(Cn1c(=O)n(Cc2ccco2)c(=O)c2sc3ccccc3c21)Nc1ccccc1C(F)(F)F	2	5	-1	0	-3
CN1/C(=C\C=C2/SC(=S)NC2=O)C(C)(C)c2ccccc21	436*	-29	1	83*	12
O=C(O)CN1C(=O)/C(=C\c2cn(CC(=O)N3CCOCC3)c3ccccc23)SC1=S	32*	-4	-3	17	-7
Cc1ccc(/C=C/C(=O)Nc2nn[nH]n2)o1	3	-1	1	0	-3
O=C(NC12CC3CC(CC(C3)C1)C2)c1ccc([N+](=O)[O-])o1	1	-48*	-3	0	-1
CCCCCCCN1C(Nc2ccccc2)=NC[C@@H]1Cc1ccccc1	22	-3	0	1	-7
Cn1nc(C(=O)NCc2ccccc2Cl)c2c1-c1ccccc1SC2	0	-33*	6	0	-1
CCOC(=O)C1CCN(Cc2ccc(OCc3ccccc3)c(OC)c2)CC1	1	5	7	0	17
COc1ccc(NC(=O)Cn2c3ncccc3c(=O)n2-c2ccc(C)c(C)c2)c(OC)c1	2	24	1	-1	-2
COc1ccc(CCNc2oc(COc3ccccc3F)nc2C#N)cc1	3	-67*	-7	1	-10
CCS(=O)(=O)c1ncc(Cl)c(C(=O)Nc2ccc(S(=O)(=O)N3CCCC(C)C3)cc2)n1 (stereo not given)	1	-36*	3	0	-11
COCCn1nnnc1C(c1cccc(C(F)(F)F)c1)N1CCN(Cc2ccccc2)CC1 (stereo not given)	0	3	1	1	-4
CC(=O)N/N=C/c1cc(C(C)(C)C)cc(/C=N/NC(C)=O)c1O	36*	-9	6	22	8
COCC1CCCCN1C(=O)c1ccc2oc(CCc3ccccc3)nc2c1 (stereo not given)	9	1	1	0	-1
CC(=O)c1cc2ccc(O)cc2oc1=O	38*	5	6	5	0
O=C(CCNS(=O)(=O)c1ccc2c(c1)CCN2C(=O)C1CC1)N1CCN(c2ccc(F)cc2)CC1	8	-37*	2	-1	-6
O=C(c1ccccc1)c1ccc2nc(-c3ccc(NC(=O)c4ccccc4Br)cc3)[nH]c2c1	3	-19	22	18	-3
Nc1cccc(CP(=O)(c2ccccc2)c2ccccc2)c1	1	3	31*	0	-4
COc1ccccc1CNC(=O)c1cnc2sccn2c1=O	3	-40*	-5	1	-12
CN(Cc1ccccc1)C(=O)c1nc[nH]c1C(=O)N1CCc2ccccc2C1	-1	.	-1	0	0
O=C1c2oc3ccccc3c(=O)c2C(c2ccccc2)N1Cc1ccc2c(c1)OCO2 (stereo not given)	0	7	9	0	-7
CCC1CCCCN1CCCNC(=O)C1CCCN(c2ncnc3c2nc2n3CCCCC2)C1 (stereo not given)	1	-29	2	0	-6
